± gives the standard deviation of the averaged measurements.
Assays:
Experiment in all cases: relative enzymatic activity vs untreated control (fraction); higher = less inhibition
Conditions in all cases: 100 µM; incubation time: 2 h at 37 C
DNA gyrase = system: DNA gyrase
Procedure: (§1)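 In vitro enzymatic inhibition assays (ProFoldin kits) for 12 purified essential E. coli enzymes or complexes, each treated with 218 active antibacterial compounds at 100 µM for 2 h at 37°C. Read-outs were fluorescence or absorbance (phosphate detection, dye binding), converted to activity via standard curves and expressed relative to untreated DMSO controls.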

DNA helicase = DNA helicase (UniProt P0ACB1)
Chain of DNA helicase (P0ACB1 whole entry): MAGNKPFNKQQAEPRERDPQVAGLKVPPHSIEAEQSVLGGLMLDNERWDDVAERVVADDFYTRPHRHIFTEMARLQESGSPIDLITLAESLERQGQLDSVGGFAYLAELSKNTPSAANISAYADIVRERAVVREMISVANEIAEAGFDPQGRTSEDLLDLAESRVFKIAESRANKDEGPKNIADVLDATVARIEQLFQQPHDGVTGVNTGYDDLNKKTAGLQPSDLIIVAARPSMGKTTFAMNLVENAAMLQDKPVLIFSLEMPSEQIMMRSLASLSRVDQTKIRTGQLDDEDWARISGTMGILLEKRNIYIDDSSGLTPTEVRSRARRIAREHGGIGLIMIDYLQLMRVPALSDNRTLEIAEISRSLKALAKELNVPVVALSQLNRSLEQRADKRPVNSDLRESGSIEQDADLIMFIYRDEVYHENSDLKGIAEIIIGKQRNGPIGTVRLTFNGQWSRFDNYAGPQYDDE
Procedure: as §1

DNA ligase = DNA ligase (UniProt B1XA82)
Chain of DNA ligase (B1XA82 whole entry): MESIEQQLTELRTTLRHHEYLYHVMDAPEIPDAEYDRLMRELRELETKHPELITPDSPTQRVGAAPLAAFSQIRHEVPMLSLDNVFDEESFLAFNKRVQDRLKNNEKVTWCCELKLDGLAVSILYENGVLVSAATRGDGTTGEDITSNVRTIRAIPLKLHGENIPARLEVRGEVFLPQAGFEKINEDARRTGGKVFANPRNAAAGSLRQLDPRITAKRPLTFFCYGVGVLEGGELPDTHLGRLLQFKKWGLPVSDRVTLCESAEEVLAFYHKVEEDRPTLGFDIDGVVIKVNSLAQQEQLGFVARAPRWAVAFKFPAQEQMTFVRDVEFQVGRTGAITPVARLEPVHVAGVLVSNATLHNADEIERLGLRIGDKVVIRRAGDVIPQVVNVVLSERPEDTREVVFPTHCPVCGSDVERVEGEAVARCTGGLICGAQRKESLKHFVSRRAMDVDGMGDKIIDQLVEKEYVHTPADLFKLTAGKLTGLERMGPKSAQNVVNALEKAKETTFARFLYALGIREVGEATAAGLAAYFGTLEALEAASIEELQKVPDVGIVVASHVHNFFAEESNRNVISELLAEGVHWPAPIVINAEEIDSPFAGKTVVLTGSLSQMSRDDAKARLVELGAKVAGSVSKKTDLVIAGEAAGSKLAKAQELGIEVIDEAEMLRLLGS
Procedure: as §1

DNA polymerase = DNA polymerase (UniProt P10443)
Chain of DNA polymerase (P10443 whole entry): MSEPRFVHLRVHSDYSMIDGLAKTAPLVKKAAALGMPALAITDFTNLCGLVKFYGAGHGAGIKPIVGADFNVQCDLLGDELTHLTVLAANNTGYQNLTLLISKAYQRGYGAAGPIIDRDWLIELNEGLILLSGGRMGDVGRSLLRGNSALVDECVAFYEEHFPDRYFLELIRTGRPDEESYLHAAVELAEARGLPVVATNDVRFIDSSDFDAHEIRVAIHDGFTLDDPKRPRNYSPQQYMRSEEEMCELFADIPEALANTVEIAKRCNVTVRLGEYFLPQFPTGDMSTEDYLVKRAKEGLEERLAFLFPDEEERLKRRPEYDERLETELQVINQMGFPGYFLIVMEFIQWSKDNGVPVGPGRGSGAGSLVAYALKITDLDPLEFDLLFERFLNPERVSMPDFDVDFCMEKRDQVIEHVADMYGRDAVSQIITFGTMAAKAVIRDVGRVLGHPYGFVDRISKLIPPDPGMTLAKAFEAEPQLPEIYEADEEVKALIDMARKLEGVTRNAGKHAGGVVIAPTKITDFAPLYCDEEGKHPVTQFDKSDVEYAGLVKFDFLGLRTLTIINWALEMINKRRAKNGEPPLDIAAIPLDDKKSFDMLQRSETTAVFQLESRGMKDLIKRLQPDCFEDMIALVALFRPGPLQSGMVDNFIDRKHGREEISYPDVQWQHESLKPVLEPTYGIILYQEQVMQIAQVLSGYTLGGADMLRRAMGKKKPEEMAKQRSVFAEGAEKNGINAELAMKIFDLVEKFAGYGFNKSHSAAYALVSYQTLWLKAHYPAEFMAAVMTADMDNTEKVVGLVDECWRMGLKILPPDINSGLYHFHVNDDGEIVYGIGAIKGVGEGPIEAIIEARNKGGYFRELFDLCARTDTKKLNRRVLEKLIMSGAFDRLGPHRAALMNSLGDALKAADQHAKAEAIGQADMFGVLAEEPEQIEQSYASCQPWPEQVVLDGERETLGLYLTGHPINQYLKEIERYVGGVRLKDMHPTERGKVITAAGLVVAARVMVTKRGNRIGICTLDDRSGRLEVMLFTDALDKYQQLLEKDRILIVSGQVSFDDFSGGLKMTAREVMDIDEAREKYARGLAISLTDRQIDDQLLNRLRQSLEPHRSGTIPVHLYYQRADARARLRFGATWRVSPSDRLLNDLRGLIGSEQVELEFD
Procedure: as §1

DNA primase = DNA primase (UniProt P0ABS7)
Chain of DNA primase (P0ABS7 whole entry): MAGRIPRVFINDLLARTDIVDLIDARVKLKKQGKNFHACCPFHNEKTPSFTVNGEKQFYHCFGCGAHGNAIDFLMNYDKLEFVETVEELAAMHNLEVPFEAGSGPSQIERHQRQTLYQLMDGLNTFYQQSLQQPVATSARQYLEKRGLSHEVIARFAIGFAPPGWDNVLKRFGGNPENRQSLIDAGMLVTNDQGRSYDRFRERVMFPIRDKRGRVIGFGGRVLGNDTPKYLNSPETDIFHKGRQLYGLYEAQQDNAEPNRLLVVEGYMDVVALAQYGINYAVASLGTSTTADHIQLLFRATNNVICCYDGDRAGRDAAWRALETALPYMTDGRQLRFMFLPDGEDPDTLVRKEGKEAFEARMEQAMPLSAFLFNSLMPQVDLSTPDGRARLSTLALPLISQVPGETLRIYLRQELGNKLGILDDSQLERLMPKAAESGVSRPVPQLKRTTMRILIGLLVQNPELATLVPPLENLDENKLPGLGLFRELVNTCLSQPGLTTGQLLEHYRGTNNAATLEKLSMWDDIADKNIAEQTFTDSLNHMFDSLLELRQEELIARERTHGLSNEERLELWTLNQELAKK
Procedure: as §1

GlmU = GlmU (UniProt A7ZTU1)
Chain of GlmU (A7ZTU1 whole entry, looked up): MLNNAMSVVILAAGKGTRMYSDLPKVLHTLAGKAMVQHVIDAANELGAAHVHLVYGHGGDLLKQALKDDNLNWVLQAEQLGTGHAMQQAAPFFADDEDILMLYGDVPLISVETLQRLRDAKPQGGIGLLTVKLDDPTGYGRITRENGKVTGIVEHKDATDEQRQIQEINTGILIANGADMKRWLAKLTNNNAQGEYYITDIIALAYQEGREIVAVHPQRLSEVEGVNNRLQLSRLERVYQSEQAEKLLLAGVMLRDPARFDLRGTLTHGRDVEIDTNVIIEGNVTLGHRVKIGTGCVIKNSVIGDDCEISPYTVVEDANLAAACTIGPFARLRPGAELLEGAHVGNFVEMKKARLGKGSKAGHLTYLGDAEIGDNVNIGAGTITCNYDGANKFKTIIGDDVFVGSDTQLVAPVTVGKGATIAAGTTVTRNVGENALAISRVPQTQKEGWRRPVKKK
Procedure: as §1

Guanlyate kinase = Guanlyate kinase (UniProt Q0TBG1)
Chain of Guanlyate kinase (Q0TBG1 whole entry): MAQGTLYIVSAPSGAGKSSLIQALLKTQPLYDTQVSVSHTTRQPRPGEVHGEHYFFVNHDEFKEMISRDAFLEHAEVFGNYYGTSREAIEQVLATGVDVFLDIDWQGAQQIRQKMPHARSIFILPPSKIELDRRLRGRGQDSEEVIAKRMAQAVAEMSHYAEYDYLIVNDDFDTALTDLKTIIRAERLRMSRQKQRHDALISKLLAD
Procedure: as §1

MurA = MurA (UniProt Q3YX52)
Chain of MurA (Q3YX52 whole entry): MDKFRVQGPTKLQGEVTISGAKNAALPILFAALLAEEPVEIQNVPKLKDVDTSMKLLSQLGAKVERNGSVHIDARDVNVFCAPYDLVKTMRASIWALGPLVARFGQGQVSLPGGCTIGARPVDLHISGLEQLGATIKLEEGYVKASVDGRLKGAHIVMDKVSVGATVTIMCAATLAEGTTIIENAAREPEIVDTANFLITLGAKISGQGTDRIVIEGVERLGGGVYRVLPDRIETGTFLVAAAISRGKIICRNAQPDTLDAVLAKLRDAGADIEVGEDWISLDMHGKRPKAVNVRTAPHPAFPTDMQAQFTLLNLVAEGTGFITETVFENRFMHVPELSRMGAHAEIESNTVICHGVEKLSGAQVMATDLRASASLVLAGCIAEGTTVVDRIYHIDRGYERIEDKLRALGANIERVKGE
Procedure: as §1

MurC = MurC (UniProt C4ZRI6)
Chain of MurC (C4ZRI6 whole entry, looked up): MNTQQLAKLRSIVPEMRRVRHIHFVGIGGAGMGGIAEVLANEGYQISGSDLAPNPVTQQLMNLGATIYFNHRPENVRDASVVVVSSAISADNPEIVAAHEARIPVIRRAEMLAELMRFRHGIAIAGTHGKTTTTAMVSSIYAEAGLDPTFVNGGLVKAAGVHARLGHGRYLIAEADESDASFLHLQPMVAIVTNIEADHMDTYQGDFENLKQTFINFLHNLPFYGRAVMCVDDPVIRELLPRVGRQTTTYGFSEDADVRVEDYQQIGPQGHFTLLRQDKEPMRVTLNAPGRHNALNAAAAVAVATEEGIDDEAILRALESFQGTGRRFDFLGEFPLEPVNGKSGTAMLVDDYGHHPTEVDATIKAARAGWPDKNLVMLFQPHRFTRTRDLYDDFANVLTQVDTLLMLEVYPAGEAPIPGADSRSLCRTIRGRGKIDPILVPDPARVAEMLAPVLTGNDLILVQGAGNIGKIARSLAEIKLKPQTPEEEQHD
Procedure: as §1

MurD = target: T1, MurD (UniProt P14900)
T1 sequence (whole entry): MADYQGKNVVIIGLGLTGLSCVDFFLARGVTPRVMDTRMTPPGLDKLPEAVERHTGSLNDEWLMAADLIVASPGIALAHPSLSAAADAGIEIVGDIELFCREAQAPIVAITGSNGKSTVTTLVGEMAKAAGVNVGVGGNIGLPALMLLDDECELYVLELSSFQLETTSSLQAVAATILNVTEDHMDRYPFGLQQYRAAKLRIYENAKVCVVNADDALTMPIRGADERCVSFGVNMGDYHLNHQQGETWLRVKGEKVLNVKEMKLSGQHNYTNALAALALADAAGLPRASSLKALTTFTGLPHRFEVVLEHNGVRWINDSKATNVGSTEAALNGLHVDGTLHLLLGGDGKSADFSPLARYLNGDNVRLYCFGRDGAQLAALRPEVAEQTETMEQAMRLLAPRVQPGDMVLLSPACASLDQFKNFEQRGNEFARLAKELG
Procedure: as §1

MurF = target: T2, MurF (UniProt P11880)
T2 sequence (whole entry): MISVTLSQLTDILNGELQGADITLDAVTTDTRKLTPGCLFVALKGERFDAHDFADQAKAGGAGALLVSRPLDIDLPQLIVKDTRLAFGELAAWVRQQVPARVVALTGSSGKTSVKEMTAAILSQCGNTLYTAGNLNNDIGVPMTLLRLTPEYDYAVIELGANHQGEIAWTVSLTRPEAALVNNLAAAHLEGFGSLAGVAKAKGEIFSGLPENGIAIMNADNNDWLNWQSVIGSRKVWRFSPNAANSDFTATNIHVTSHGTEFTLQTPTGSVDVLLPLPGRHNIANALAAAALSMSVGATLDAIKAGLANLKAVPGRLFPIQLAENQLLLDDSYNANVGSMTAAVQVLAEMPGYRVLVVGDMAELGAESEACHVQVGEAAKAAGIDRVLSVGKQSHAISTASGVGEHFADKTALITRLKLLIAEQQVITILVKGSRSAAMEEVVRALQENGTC
Procedure: as §1

RNA polymerase = system: RNA polymerase
Procedure: as §1

SMILES | relative enzymatic activity (DNA gyrase) | relative enzymatic activity (DNA helicase) | relative enzymatic activity (DNA ligase) | relative enzymatic activity (DNA polymerase) | relative enzymatic activity (DNA primase) | relative enzymatic activity (GlmU) | relative enzymatic activity (Guanlyate kinase) | relative enzymatic activity (MurA) | relative enzymatic activity (MurC) | relative enzymatic activity (MurD) | relative enzymatic activity (MurF) | relative enzymatic activity (RNA polymerase)
CC1(C)SC2C(N3C(=O)C(c4ccccc4)NC3(C)C)C(=O)N2C1C(=O)[O-].[K+] (configuration not stated) | 1.14 ± 0.073 | 0.458 ± 0.13 | 1.67 ± 0.9 | 1.36 ± 0.37 | 0.776 ± 0.26 | 0.948 ± 0.043 | 1.13 ± 0.1 | 0.219 ± 0.028 | 0.925 ± 0.025 | 0.563 ± 0.37 | 0.945 ± 0.14 | 0.90251 ± 0.00052
CC[C@H]1OC(=O)[C@H](C)[C@@H](O[C@H]2C[C@@](C)(OC)[C@@H](O)[C@H](C)O2)[C@H](C)[C@@H](O[C@@H]2O[C@H](C)C[C@H](N(C)C)[C@H]2O)[C@](C)(OC)C[C@@H](C)C(=O)[C@H](C)[C@@H](O)[C@]1(C)O | 0.647 ± 0.56 | 0.732 ± 0.33 | 0.901 ± 0.15 | 1.15 ± 0.22 | 0.831 ± 0.025 | 1.03 ± 0.0049 | 0.97 ± 0.048 | 0.856 ± 0.12 | 1.01 ± 0.14 | 0.58 ± 0.37 | 0.942 ± 0.24 | 0.862 ± 0.13
CC(C)(ON=C(C(=O)NC1C(=O)N2C(C(=O)[O-])=C(C[n+]3ccccc3)CSC12)c1csc(N)n1)C(=O)O (configuration not stated) | 0.0358 ± 0.051 | 0.494 ± 0.12 | 1.08 ± 0.29 | 0.444 ± 0.021 | 0.593 ± 0.11 | 0.79 ± 0.019 | 0.876 ± 0.015 | 0.0456 ± 0.016 | 0.704 ± 0.14 | 0.548 ± 0.37 | 0.924 ± 0.15 | 0.137 ± 0.0022
CCN1CCN(C(=O)NC(C(=O)NC2C(=O)N3C(C(=O)O)=C(CSc4nnnn4C)CSC23)c2ccc(O)cc2)C(=O)C1=O (configuration not stated) | 0.414 ± 0.27 | 0.636 ± 0.11 | 1.35 ± 0.11 | 1.23 ± 0.34 | 0.673 ± 0.16 | 1.09 ± 0.17 | 0.828 ± 0.076 | 0.0994 ± 0.0088 | 0.942 ± 0.1 | 0.546 ± 0.35 | 0.965 ± 0.23 | 0.96 ± 0.2
CCCC[P+](CCCC)(CCCC)Cc1ccc(NC(=O)[C@@H](Cc2ccc3ccccc3c2)N=C(NC2CCCCC2)NC2CCCCC2)cc1 | 0.0368 ± 0.052 | 0.0252 ± 0.0031 | 0.897 ± 0.14 | 0.636 ± 0.1 | 0.576 ± 0.037 | 0.139 ± 0.0022 | 0.245 ± 0.019 | 0.0381 ± 0.0081 | 0.817 ± 0.36 | 0.092 ± 0.023 | 0.108 ± 0.018 | 0.2596 ± 0.002
Cn1cc(-c2[nH]c3cc(NC(=O)[C@H](N)C4CCCCC4)cc4c3c2C=NNC4=O)cn1 | 0.0124 ± 0.018 | 0.0463 ± 0.061 | 0.703 ± 0.085 | 0.083 ± 0.099 | ≤ 0 | 0.899 ± 0.013 | 0.0166 ± 0.0039 | 0.348 ± 0.12 | – | 0.599 ± 0.43 | 1.13 ± 0.017 | 0.191 ± 0.029
Oc1ccc(Cl)c2cccnc12 | 0.354 ± 0.41 | 0.534 ± 0.19 | 1.03 ± 0.24 | 1.12 ± 0.21 | 0.7986 ± 0.0017 | 0.9167 ± 0.0045 | 0.821 ± 0.036 | 0.442 ± 0.04 | – | 0.656 ± 0.46 | 1.02 ± 0.23 | 0.854 ± 0.1
Cn1nnnc1SCC1=C(C(=O)[O-])N2C(=O)C(NC(=O)C(O)c3ccccc3)C2SC1.[Na+] (configuration not stated) | 0.841 ± 0.26 | 0.638 ± 0.12 | 1.42 ± 0.27 | 1.19 ± 0.25 | 0.689 ± 0.18 | 1.16 ± 0.18 | 0.942 ± 0.17 | 0.0762 ± 0.016 | – | 0.636 ± 0.44 | 0.988 ± 0.21 | 1.16 ± 0.45
CCn1nc(C(=O)O)c(=O)c2cc3c(cc21)OCO3 | 0.136 ± 0.013 | 0.479 ± 0.042 | 1.093 ± 0.01 | 1.29 ± 0.3 | 0.744 ± 0.21 | 0.99 ± 0.077 | 1.013 ± 0.0046 | 0.762 ± 0.17 | – | 0.61 ± 0.41 | 0.86 ± 0.028 | 0.929 ± 0.051
Cc1nnc(SCC2=C(C(=O)O)N3C(=O)[C@@H](NC(=O)Cn4cnnn4)[C@H]3SC2)s1 | 0.719 ± 0.43 | 0.348 ± 0.37 | 0.987 ± 0.14 | 1.17 ± 0.26 | 0.792 ± 0.035 | 0.995 ± 0.059 | 0.9645 ± 0.0053 | 0.137 ± 0.029 | – | 0.604 ± 0.41 | 0.96 ± 0.22 | 0.862 ± 0.057
Cl.NC1CCN(c2c(F)cc3c(=O)c(C(=O)O)cn(C4CC4)c3c2Cl)C1 (configuration not stated) | 0.213 ± 0.3 | 0.622 ± 0.2 | 0.994 ± 0.13 | 1.08 ± 0.17 | 0.872 ± 0.014 | 0.974 ± 0.019 | 0.92 ± 0.21 | 0.73669 ± 0.0002 | – | 0.606 ± 0.42 | 0.977 ± 0.24 | 0.809 ± 0.07
COc1c(N2CCNC(C)C2)c(F)cc2c(=O)c(C(=O)O)cn(C3CC3)c12 (configuration not stated) | 0.0476 ± 0.067 | 0.48 ± 0.021 | 0.942 ± 0.14 | 1.09 ± 0.15 | 0.876 ± 0.017 | 0.989 ± 0.034 | 0.899 ± 0.084 | 0.804 ± 0.16 | – | 0.577 ± 0.36 | 0.942 ± 0.26 | 0.763 ± 0.0079
C=C1c2cccc(O)c2C(=O)C2=C(O)C3(O)C(=O)C(C(N)=O)=C(O)C(N(C)C)C3C(O)C12.Cl (configuration not stated) | 0.0714 ± 0.1 | 0.143 ± 0.031 | 0.963 ± 0.19 | 0.187 ± 0.022 | 0.399 ± 0.077 | 1 ± 0.011 | 0.376 ± 0.018 | 0.0701 ± 0.026 | – | 0.62 ± 0.43 | 0.937 ± 0.28 | 0.052 ± 0.025
CN(C)C1C(O)=C(C(N)=O)C(=O)C2(O)C(O)=C3C(=O)c4c(O)ccc(Cl)c4C(C)(O)C3CC12.Cl (configuration not stated) | 1.15 ± 0.17 | 0.47 ± 0.023 | 1.03 ± 0.23 | 1.35 ± 0.47 | 0.707 ± 0.21 | 0.974 ± 0.048 | 0.961 ± 0.076 | 0.767 ± 0.014 | – | 0.584 ± 0.37 | 0.93 ± 0.17 | 0.822 ± 0.027
CN1CCN(c2c(F)cc3c(=O)c(C(=O)O)cn4c3c2OCN4C)CC1 | 0.115 ± 0.16 | 0.53713 ± 0.00022 | 0.908 ± 0.041 | 1.17 ± 0.21 | 0.86 ± 0.01 | 0.97 ± 0.023 | 0.958 ± 0.14 | 0.585 ± 0.19 | – | 0.624 ± 0.43 | 1.17 ± 0.022 | 0.816 ± 0.086
CN1CCN(c2c(F)cc3c(=O)c(C(=O)O)cn4c3c2SCC4)CC1 | 0.0039 ± 0.0055 | 0.623 ± 0.2 | 1.02 ± 0.03 | 1.21 ± 0.25 | 0.807 ± 0.022 | 0.952 ± 0.026 | 0.926 ± 0.19 | 0.7644 ± 0.0074 | – | 0.608 ± 0.44 | 0.899 ± 0.27 | 0.844 ± 0.023
NC(C(=O)NC1C(=O)N2C(C(=O)O)=C(Cl)CSC12)c1ccccc1 (configuration not stated) | 1.09 ± 0.06 | 0.441 ± 0.046 | 1.07 ± 0.039 | 1.38 ± 0.51 | 0.74 ± 0.23 | 0.982 ± 0.015 | 1.04 ± 0.088 | 0.0755 ± 0.013 | – | 0.58 ± 0.4 | 0.945 ± 0.26 | 0.971 ± 0.085
